Assay outcomes deposited in PubChem by National Center for Advancing Translational Sciences (NCATS).
Pf growth 96h: Primary qHTS for delayed death inhibitors of the malarial parasite plastid, 96 hour incubation; Potency, µM (top dose mostly 28.7 µM), for the others: at the top dose activity change, negative = inhibition, most hits filed as inhibitors; 320,000 compounds, 6.9% hits; P. falciparum luciferase reporter growth, 96 h; AID 504834, 2011; also: potency is read from the fitted curve at half-maximal effect; % is scaled to controls: 0 for no effect and ±100 for the full control effect
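Readout is luminescence from an integrated firefly luciferase in P. falciparum. Red cells, 2% hematocrit and 0.05% parasitemia final, were cultured with compound through two parasite generations (96 hours) at 37 C, 5% CO2.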
CHX counter: Cycloheximide Counterscreen for Small Molecule Inhibitors of Shiga Toxin; cell reporter, cycloheximide protein synthesis inhibition counterscreen; max response, %; 300,000 compounds, 12% hits; AID 2314, 2010; in the data active = max response mostly above about 13%, no sharp cut-off; inactive = mostly below about 14%; also: read at 38.3 µM for the half of the compounds with a filed dose; 0% is about no effect
Pf growth 48h: Primary qHTS for delayed death inhibitors of the malarial parasite plastid, 48 hour incubation | P. falciparum luciferase growth in erythrocytes, 48 h | Potency, µM (doses to about 28.7 µM), for the others: top-dose activity change, negative = inhibition, actives largely listed as inhibitors | 310,000 compounds, 5.9% hits; also: potency is read from the fitted curve at half-maximal effect; % is scaled to controls: 0 for no effect and ±100 for the full control effect
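Read-out is firefly luciferase luminescence from an integrated reporter in P. falciparum, so falling signal marks reduced parasite growth. Infected erythrocytes were at 2% hematocrit and 0.1% parasitemia (final) in Albumax-supplemented RPMI 1640.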
LmPK inh: qHTS Assay for Inhibitors of Leishmania Mexicana Pyruvate Kinase (LmPK); Q27686; purified LmPK, Kinase-Glo ATP luminescence, 1 h; Potency, µM (series often up to 57.5 µM), for inactives: top-dose activity change, negative = inhibition, usual class: inhibitors; 290,000 compounds, 0.37% hits; AID 1721, 2009; also: potency is read from the fitted curve at half-maximal effect; % is scaled to controls: 0 for no effect and ±100 for the full control effect
Target sequence (Q27686 whole entry, looked up): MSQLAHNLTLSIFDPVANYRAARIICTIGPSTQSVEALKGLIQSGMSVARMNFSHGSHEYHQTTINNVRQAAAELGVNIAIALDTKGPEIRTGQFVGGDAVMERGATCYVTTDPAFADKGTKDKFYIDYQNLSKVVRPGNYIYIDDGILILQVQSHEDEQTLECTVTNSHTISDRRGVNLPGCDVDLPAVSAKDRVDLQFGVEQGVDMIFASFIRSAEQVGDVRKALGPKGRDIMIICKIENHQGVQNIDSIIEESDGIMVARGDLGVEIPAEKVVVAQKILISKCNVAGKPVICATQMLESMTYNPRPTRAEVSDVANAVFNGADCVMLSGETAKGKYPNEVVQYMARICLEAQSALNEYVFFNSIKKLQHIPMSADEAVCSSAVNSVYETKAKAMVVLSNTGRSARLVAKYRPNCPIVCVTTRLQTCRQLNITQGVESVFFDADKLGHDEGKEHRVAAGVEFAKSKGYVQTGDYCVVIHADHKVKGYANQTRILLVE
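Purified LmPK (0.1 nM) converted ADP (0.1 mM) to ATP with PEP (0.5 mM) in imidazole buffer pH 7.2 with KCl and MgCl2, 1 h at room temperature. ATP was read by Kinase-Glo luminescence; data normalized to uninhibited and no-enzyme controls.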
Shiga toxin inh: A qHTS for Small Molecule Inhibitors of Shiga Toxin. inhibition, % at 38.7 µM. 290,000 compounds, 9.2% hits. Vero cells, Shiga toxin protein synthesis inhibition reporter. AID 2315, 2010; in the data active = inhibition mostly above about 28%, no sharp cut-off; inactive = mostly below about 43%; also: 0% is about no effect
* = called active by the depositor; i = inactive; ? = inconclusive; / = not tested or not shown; [ ] = another dose, or the depositor's remark. An excerpt weighted towards active compounds, which were near 22% of everything screened. Unless noted, calls follow the shape of the dose curve; as a rule, active = well fitted inhibition curve with a large enough effect; inconclusive = small, poorly fitted or top-dose-only effect, or another doubt; inactive = no such curve, though single readings can be large or run the other way.

SMILES | Pf growth 96h | CHX counter | Pf growth 48h | LmPK inh | Shiga toxin inh
COc1c(-c2ccc([N+](=O)[O-])cc2[N+](=O)[O-])c(=O)n(C)c(=O)n1C | 4% | -3 | -11% | -5% | 10
COc1ccccc1NC(=O)CCN1C(=O)c2ccccc2S1(=O)=O | 34% | -3 | -2% | 2% | -3
COc1ccc(C(=O)Nc2ccc(N3CCOCC3)cc2)cc1OC | -11% | -1 | 63% | 16µM* | 35
O=C(Nc1ccc2c(c1)OCCO2)C1CC1c1ccccc1 (stereo not given) | 182% | 65* | 88% | 0% | 94*
COc1ccc(N/N=C(\C#N)C(=N)N2CCCCC2)cc1 | 17% | 43* | 93% | 1% | 68*
COc1nnc(-c2ccc(C)c(S(N)(=O)=O)c2)c2ccccc12 | 2.9µM* | -2 | / | 1% | 28
CCc1ccc(Nc2ncccc2C#N)cc1 | 107% | 28* | 91% | -28% | 25
COc1cc(C2c3c(-c4cc(Cl)c(C)cc4O)n[nH]c3C(=O)N2Cc2cccnc2)ccc1O (stereo not given) | / | 2 | 8.3µM* | 6% | -10
C=CCNC(=S)N/N=C/c1cn(C)c2ccccc12 | ? | 21* | 8.3µM* | 5% | 24
O=C1CS/C(=C/C(=O)c2cccc(Cl)c2)N1 | 20% | 27* | 44% | -9% | 56
COC(=O)C1CSC(C(=O)OC)N1C(=O)CN1CCN(c2ccccc2)CC1 (stereo not given) | ? | -1 | -5% | -3% | -5
NS(=O)(=O)c1ccc(CCNC(=O)c2ccccc2[N+](=O)[O-])cc1 | 55% | -2 | 4% | 1% | -4
CCC1=NN(C(=O)c2ccc(Br)cc2)C(O)(c2ccccc2)C1 (stereo not given) | 45% | 2 | 58% | 0% | -9
Cc1cccc(NC(=O)CCN2C(=O)c3ccccc3C2=O)c1 | -6% | 1 | 28% | 6% | -7
CCCCC(C(=O)NC1CCCC1)N(C(=O)c1snc(C(N)=O)c1N)c1ccc(OCC)cc1 (stereo not given) | 1% | -5 | ? | -1% | 34
O=C(NC(=S)Nc1nc2ccc(F)cc2s1)c1ccco1 | ? | 32* | 118% | 9%[11.5 µM] | 90*
O=C(Cn1cnc2sc(-c3ccccc3)cc2c1=O)N1CCOCC1 | 4% | -3 | 17% | -2% | -11
Cc1ccc(CNC(=O)c2cc3c(s2)CN(Cc2ccccc2)C3)cc1 | ? | -8 | -2% | 5%[11.5 µM] | 10
CCOc1ccc(NC(=O)[C@@H](NC(=O)c2ccccc2Br)C(C)C)cc1 | 15µM* | 5 | / | 10% | 2
COC(=O)c1sccc1NC(=O)c1cc(-c2ccc(C)cc2C)nc2ccccc12 | ? | -2 | ? | 3% | -8
COc1cc(NC(=O)CSc2ccc3c(c2)OCCO3)cc(OC)c1OC | 24% | 8 | -6% | 1% | -22
CCOC(=O)C1=C(C)N=c2s/c(=C/c3ccc(OCC(=O)O)cc3)c(=O)n2C1c1ccc(SC)cc1 (stereo not given) | ? | -3 | 5.2µM* | -4% | 13
Cc1c(NC(=O)C2Cc3ccccc3CN2C(=O)c2ccco2)c(=O)n(-c2ccccc2)n1C (stereo not given) | / | -4 | / | 4% | -7
Cc1ccc(C(=O)O)cc1NC(=S)NC(=O)c1ccc(-c2ccccc2)cc1 | -22% | 31* | 29% | 5% | 57*
Cc1sc(NC(=O)COc2ccccc2)c(C#N)c1-c1ccccc1 | ? | 23* | -3% | 1% | -5
SMILES | Pf growth 96h | CHX counter | Pf growth 48h | LmPK inh | Shiga toxin inh
CCN(CC)c1nc(-c2ccccn2)nc(-c2ccccc2)c1C#N | 4.1µM* | -4 | ? | 1% | -5
O=C1c2ccccc2C(=O)N1CCSc1nncs1 | 0% | -2 | 5% | 2% | 7
CC(C)C(=O)NC(=S)N1CCc2ccccc21 | -15% | -2 | 10% | 3% | 9
COc1ccccc1NC(=O)c1ccc(NC(=O)COC(=O)c2ccc(O)cc2)cc1 | -22% | / | ? | / | /
C/C(=N\NC(=O)c1ccncc1)c1cccs1 | ? | 48* | 149% | -11% | 63*
Cc1ccc(-n2ncc3c2CC(C)(C)CC3NC(=O)c2c(C)noc2C)cc1 (stereo not given) | ? | 16 | -18% | -9% | 6
CC(=O)CCc1c(C)c2cc(C)ccc2[nH]c1=O | -23% | 33* | 6% | 2% | 48
COc1ccc(C(=O)N2CCCC(Nc3ccc(F)cc3)C2)cc1F (stereo not given) | 10µM* | -2 | 24% | 2% | -8
Cc1ccc(C(=O)Nc2cccc(O)c2)cc1S(=O)(=O)N1CCCCCC1 | -7% | 54* | 6% | -6% | 61*
COc1ccc(NC(C)=O)cc1NC(=O)c1ccc2ccccc2c1 | -11% | 5 | 16% | -5% | 17
COCCn1c(=NC(=O)C(C)(C)C)sc2cc([N+](=O)[O-])ccc21 | 91% | 19* | 39% | -1% | 9
